Where “and” joins values, the source holds several entries; their conditions need not be identical. Identical values can stand only once. Results filed as inconclusive are left out. Calls of active or inactive are those of the source. Unless noted, the call rests on the fitted dose curve; in most records, active means well fitted curve in the direction sought with a large enough effect; inconclusive means small, poorly fitted or top-dose-only effect, or another doubt; inactive means no such curve, though single readings can be large; an effect the other way counts as inactive or inconclusive.
Columns and labels:
[1] = Cell Viability - SK-N-SH (AID 435; calls by dose curve;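 further: potency means the concentration at half of the fitted maximal effect; compound exposure lasted 40 h at 37 °C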); settings: SK-N-SH neuroblastoma cell viability qHTS
Procedure, shortened: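 Luminescent ATP signal served as the viability read-out after 40 hours of compound treatment of human neuroblastoma SK-N-SH cells. Concentration-response data, scaled between DMSO and 100 uM tamoxifen, gave AC50 values by standard Hill modeling.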

[2] = Cell Viability - HUV-EC-C (AID 542); settings: HUV-EC-C endothelial cell viability, qHTS; series mostly up to 92.2 µM; further: on the % scale 0 is the no-effect control and ±100 the full control effect; nearly all actives have a fitted effect of over 35% in size
Procedure, shortened: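 Decrease in cellular ATP, quantified by luciferase luminescence, reflects toxicity in normal human vascular endothelial HUV-EC-C cells given compound for 40 hr in complete culture medium. Values are AC50s from concentration-response curves.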

[3] = Cell Viability - H-4-II-E (AID 543); settings: H-4-II-E rat hepatoma viability; series mostly up to 92.2 µM; further: nearly all actives have a fitted effect of over 35% in size; further: potency means the concentration at half of the fitted maximal effect
Procedure, shortened: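 Here, cytotoxicity is measured in the rat hepatoma line H-4-II-E as loss of intracellular ATP after 40 hr compound treatment, detected by luciferase luminescence.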

[4] = Cell Viability - SH-SY5Y (AID 544); settings: SH-SY5Y neuroblastoma cell viability; viability change, negative = cytotoxic: at 92.2 µM (top of the series); further: nearly all actives have a fitted effect of over 55% in size; further: potency means the concentration at half of the fitted maximal effect;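 on viability change, negative = cytotoxic: 0% = DMSO alone and -100% = 100 µM tamoxifen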
Procedure, shortened: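 Cytotoxicity is scored as a concentration-dependent fall in intracellular ATP in human SH-SY5Y cells treated 40 hr in complete culture medium. Potency is expressed as AC50 from a Hill equation fit.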

[5] = Cell Viability - Renal Proximal Tubule (AID 545); settings: renal proximal tubule cells viability; series mostly up to 91.7 µM;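 further: 0% = DMSO only and -100% = 100 µM tamoxifen; nearly all actives have a fitted effect of over 40% in size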
Procedure, shortened: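 Luminescent ATP signal (CellTiter-Glo) served as the viability read-out after 40 hr compound exposure of freshly isolated rat proximal tubule cells at 37 °C. Concentration-dependent ATP loss was fitted with the Hill equation to give AC50.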

[6] = Cellular Toxicity (caspase-3) H-4-II-E (AID 663); settings: H-4-II-E rat hepatoma; Potency: caspase-3 activation; series mostly up to 92.2 µM;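 further: 0% = DMSO basal and 100% = 100 µM tamoxifen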
Procedure, shortened: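 Apoptosis induction is scored as increased luminescence from caspase 3/7 substrate cleavage in rat hepatoma H-4-II-E cells exposed to compound for 16 hr. Activity is scaled between DMSO and 100 uM tamoxifen.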

[7] = Cell Viability - LYMP2-001 (AID 921); settings: LYMP2-001 lymphoblastoid cell viability; series mostly up to 92.2 µM;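 further: cells exposed to compound for 24 h at 37 °C; nearly all actives have a fitted effect of over 70% in size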; further: potency means the concentration at half of the fitted maximal effect
Procedure, shortened: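 Steps: seed 2500 lymphoblastoid cells/well; 5 hr, 37 C; add compound; 24 hr, 37 C; CellTiter-Glo reagent, 30 min room temperature; read luminescence. Concentration-response modeled by Hill equation for AC50.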

[8] = Cell Viability - LYMP2-019 (AID 973); settings: LYMP2-019 lymphoblastoid cell line viability; series mostly up to 92.2 µM;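 further: cells exposed to compound for 24 h at 37 °C; nearly all actives have a fitted effect of over 55% in size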; further: potency means the concentration at half of the fitted maximal effect
Procedure, shortened: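 Cells plated at 2500/well and allowed 5 hr at 37 C before compound addition. After 24 hr incubation, CellTiter-Glo reagent was added, plates sat 30 min at room temperature, and luminescence was recorded.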

[9] = Cell Viability - LYMP2-023 (AID 975); settings: LYMP2-023 lymphoblastoid cell viability; series mostly up to 92.2 µM;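 further: cells exposed to compound for 24 hours at 37 °C; nearly all actives have a fitted effect of over 55% in size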; further: potency means the concentration at half of the fitted maximal effect
Procedure, shortened: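 Concentration-dependent drop in intracellular ATP measures acute cytotoxicity in a human lymphoblastoid line treated for 24 hours in complete culture medium. AC50 values are taken from Hill-equation fits of qHTS data.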

[10] = Cell Viability - LYMP2-010 (AID 981); settings: LYMP2-010 lymphoblastoid cell viability, qHTS; series mostly up to 92.2 µM;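 further: cells exposed to compound for 24 hours at 37 °C; nearly all actives have a fitted effect of over 55% in size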; further: potency means the concentration at half of the fitted maximal effect
Procedure, shortened: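 Acute toxicity is scored as a concentration-dependent loss of cellular ATP in human lymphoblastoid cells after 24 hr compound exposure in complete medium. Tetraoctylammonium bromide is the positive control.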

[11] = Cell Viability - LYMP2-012 (AID 982); settings: LYMP2-012 lymphoblastoid cell viability qHTS; series mostly up to 92.2 µM; further: potency means the concentration at half of the fitted maximal effect
[12] = Cell Viability - LYMP2-020 (AID 986); settings: series mostly up to 92.2 µM; further: potency means the concentration at half of the fitted maximal effect
Procedure, shortened: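 Acute cytotoxicity in a human lymphoblastoid line is scored as a concentration-dependent fall in cellular ATP after 24 hr at 37 C in complete medium. The positive control is tetraoctylammonium bromide, and potency is given as Hill-fit AC50.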

[13] = Cell Viability - LYMP1-002 - Assay at 24 hr (AID 993); settings: LYMP1-002 lymphoblastoid cells viability; series mostly up to 92.2 µM; further: on the % scale 0 is the no-effect control and ±100 the full control effect
Procedure, shortened: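 qHTS, LYMP1-002 lymphoblastoid, 24 h cpd, 37 C, CellTiter-Glo ATP luminescence; AC50 via Hill eq.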

[14] = target: Peroxisome proliferator-activated receptor gamma (Homo sapiens) (UniProt P37231); test: qHTS assay for small molecule agonists of peroxisome proliferator-activated receptor gamma signaling (AID 588536; active means well fitted curve in the direction sought with a large enough effect in the signal ratio, with a control signal flat, not every such curve was filed as active; the % refers to the signal ratio;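 further: 0% = DMSO basal wells and 100% = rosiglitazone at 2 µM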); settings: HEK293 PPARg-UAS-bla, beta-lactamase ratio, 16 h, percent of rosiglitazone response, DMSO as zero; series mostly up to 76.7 µM
Procedure, shortened: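 Ratiometric blue/green fluorescence (405 nm excitation; 460 and 530 nm emission) from CCF4-loaded HEK293 reporter cells serves as signal. Exposure to test compounds lasts 16 h at 37 C in medium containing 1% charcoal/dextran-treated serum.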

[15] = target: Retinoic acid receptor RXR-alpha (Homo sapiens) (UniProt P19793); test: qHTS assay for small molecule antagonists of retinoid X receptor alpha signaling (AID 588546; active means well fitted inhibition curve with a large enough effect in the signal ratio, with a control signal flat, not every such curve was filed as active; the % refers to the signal ratio;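 further: cells stimulated with 9-cis-retinoic acid as agonist; on the % scale 0 is the no-effect control and ±100 the full control effect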); settings: HEK293T RXRa-UAS-bla, beta-lactamase ratio, antagonist mode
Procedure, shortened: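 Beta-lactamase reporter inhibition, read as CCF4 fluorescence ratio (ex 405, em 460/530 nm) after 2 h at RT. HEK293T UAS-bla cells, 2500/well, were stimulated with 9-cis-RA at 500 or 100 nM final alongside test compound for 18 h at 37 C.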

[16] = qHTS assay for small molecule activators of the nuclear factor-kappa B (NF-kB) signaling pathway (AID 651749; active means well fitted activation curve with a large enough effect in the signal ratio; the % refers to the signal ratio; further: % of control where 0% means no effect); settings: NF-kB-bla ME-180 cells, beta-lactamase FRET ratio, 16 h; active compounds read high
Procedure, shortened: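 Stably transfected ME-180 line; NF-kB response element upstream of beta-lactamase. Treatment: compound or DMSO, 16 hr. Detection: fluorescent FRET substrate.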

[17] = qHTS assay for small molecule disruptors of the mitochondrial membrane potential - 1 hr assay (AID 651754; calls by dose curve; further: nearly all actives have a fitted effect of over 35% in size; further: potency means the concentration at half of the fitted maximal effect); settings: series mostly up to 92.2 µM
Procedure, shortened: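 Steps: seed HepG2 cells and let attach overnight; pin-transfer compound or vehicle; incubate 1 hr at 37C; add Mito-MPS dye for 30 min; read two-channel fluorescence for monomer and aggregate forms.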

[18] = qHTS assay for small molecule agonists of the antioxidant response element (ARE) signaling pathway measured by Nrf2-dependant transcriptional activity (AID 720636; active means well fitted curve in the direction sought with a large enough effect in the repeat runs; an effect the other way counts as inactive or inconclusive;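 further: HepG2 cells with an ARE-driven luciferase reporter; % of control where 0% means no effect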); settings: ARE-luc HepG2, Nrf2 luciferase reporter, 16 h; series mostly up to 92.4 µM
Procedure, shortened: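 We exposed ARE-luc HepG2 cells, seeded in assay medium with 1% dialyzed FBS and allowed 6 hr to adhere, to test compounds overnight (16 hr, 37 C) before measuring luciferase with ONE-Glo.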

[19] = qHTS assay for cell viability of HEK293 cells (AID 743288); settings: ATP luminescence (CellTiter-Glo), 18 h, active compounds read low; further: on the % scale 0 is the no-effect control and ±100 the full control effect; nearly all actives have a fitted effect of over 50% in size
Procedure, shortened: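 HEK293 parental, 2,000 cells/well; ≥5 h pre-incubation 37 C; pintool compound addition; 18 h, 37 C; CellTiter-Glo 30 min RT; luminescence read.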

[20] = Cell Viability - LYMP2-006 (AID 978); settings: LYMP2-006 lymphoblastoid cell viability, qHTS; series mostly up to 92.2 µM;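 further: cells exposed to compound for 24 hours; nearly all actives have a fitted effect of over 60% in size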; further: potency means the concentration at half of the fitted maximal effect
Procedure, shortened: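 Cells are seeded at 2500 per well and rested 5 hr at 37 C. Compounds are added across a concentration series for 24 hr at 37 C, after which ATP is quantified by luciferase luminescence.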

Sequence of Retinoic acid receptor RXR-alpha (Homo sapiens) (P19793 whole entry, looked up): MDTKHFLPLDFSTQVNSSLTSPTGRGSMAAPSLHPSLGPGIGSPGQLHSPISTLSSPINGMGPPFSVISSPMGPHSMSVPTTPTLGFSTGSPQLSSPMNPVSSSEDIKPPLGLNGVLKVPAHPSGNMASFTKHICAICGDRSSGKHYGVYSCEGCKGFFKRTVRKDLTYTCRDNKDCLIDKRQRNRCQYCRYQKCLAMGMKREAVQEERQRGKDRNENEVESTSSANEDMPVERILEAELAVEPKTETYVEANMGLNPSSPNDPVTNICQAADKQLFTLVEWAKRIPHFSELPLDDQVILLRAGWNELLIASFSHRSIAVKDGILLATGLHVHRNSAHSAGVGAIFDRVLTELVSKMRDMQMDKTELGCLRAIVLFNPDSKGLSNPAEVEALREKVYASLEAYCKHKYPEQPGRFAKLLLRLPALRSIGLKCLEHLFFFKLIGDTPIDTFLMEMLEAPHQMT
Sequence of Peroxisome proliferator-activated receptor gamma (Homo sapiens) (P37231 whole entry, looked up): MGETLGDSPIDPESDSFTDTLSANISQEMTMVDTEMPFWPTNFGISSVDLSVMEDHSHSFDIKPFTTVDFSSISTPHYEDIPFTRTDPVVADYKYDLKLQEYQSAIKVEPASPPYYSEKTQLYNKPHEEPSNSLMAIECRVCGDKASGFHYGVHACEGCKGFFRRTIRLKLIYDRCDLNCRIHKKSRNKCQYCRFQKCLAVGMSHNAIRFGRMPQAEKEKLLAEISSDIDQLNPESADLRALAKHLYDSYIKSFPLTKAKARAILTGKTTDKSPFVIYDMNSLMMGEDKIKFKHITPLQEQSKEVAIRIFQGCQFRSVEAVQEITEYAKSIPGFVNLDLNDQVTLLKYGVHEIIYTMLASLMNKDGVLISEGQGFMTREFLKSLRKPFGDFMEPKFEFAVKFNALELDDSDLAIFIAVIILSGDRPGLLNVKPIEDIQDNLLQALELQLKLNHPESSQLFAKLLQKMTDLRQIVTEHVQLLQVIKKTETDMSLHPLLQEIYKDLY

BrCCc1ccccc1
inactive: Potency [1] > 92 µM | Potency [2] | Potency [3] | Potency [4] | outcome [5] | Potency [6] | Potency [7] | Potency [8] | Potency [9] | Potency [10] | Potency [11] | Potency [12] | Potency [13] | outcome [14] | max response [15] 9.1% | activation [16] -1.06% | Potency [17] | Potency [18] | max response [19] -1.44%

Cc1ccc([N+](=O)[O-])cc1
inactive: Potency [1] > 92 µM | Potency [2] | Potency [3] | Potency [4] | Potency [6] | Potency [7] | Potency [8] | Potency [9] | Potency [10] | Potency [11] | Potency [12] | outcome [14] | max response [15] 4.07% | Potency [17] | Potency [18] | max response [19] 0.535%

CCOC(=O)CBr
inactive: Potency [1] > 92 µM | Potency [2] | Potency [3] | outcome [5] | Potency [6] | Potency [7] | Potency [8] | Potency [20] | Potency [10] | Potency [12] | Potency [13] | outcome [14] | activation [16] -0.133% | Potency [17] | max response [19] -5.15%

CCOC(=O)C1OC1(C)c1ccccc1 (stereo unspecified)
inactive: Potency [1] > 92 µM | Potency [2] | Potency [4] | outcome [5] | Potency [6] | Potency [9] | Potency [20] | Potency [11] | Potency [12] | Potency [13] | outcome [14] | Potency [17] | Potency [18] | max response [19] 7.29%

C/C=C/C=O
inactive: Potency [1] > 92 µM | Potency [2] | Potency [3] | Potency [4] | Potency [6] | Potency [7] | Potency [8] | Potency [20] | Potency [10] | Potency [11] | Potency [12] | outcome [14] | activation [16] 0.438% | Potency [18] | max response [19] 5.69%

N#C/C=C/C#N
inactive: outcome [5] | Potency [6] | Potency [13] | Potency [17]
active: Potency [3] 50.1 µM | Potency [7] 31.6 µM | Potency [8] 31.6 µM | Potency [9] 39.8 µM | Potency [20] 25.1 µM | Potency [10] 31.6 µM | Potency [11] 20 µM | Potency [12] 31.6 µM

Brc1cccc(-c2ccccc2)c1
inactive: Potency [1] > 92 µM | Potency [2] | Potency [4] | Potency [6] | Potency [7] | Potency [8] | Potency [9] | Potency [20] | Potency [10] | Potency [11] | Potency [12] | Potency [13] | activation [16] -1.09% | Potency [18] | max response [19] 8.7%

Cc1ccc(OP(=O)(Oc2ccc(C)cc2)Oc2ccc(C)cc2)cc1
inactive: Potency [1] > 92 µM | Potency [2] | Potency [3] | outcome [5] | Potency [6] | Potency [7] | Potency [8] | Potency [20] | Potency [10] | Potency [11] | Potency [12] | Potency [13] | max response [15] -1.31% and -25.6% | activation [16] -1% and 2.01% | Potency [18] | max response [19] -12.3% and -24.8%
active: Potency [17] 9.44 µM

CCCCNC(=O)n1c(NC(=O)OC)nc2ccccc21
active: Potency [3] 5.01 µM | Potency [4] 6.31 µM
inactive: Potency [7] | Potency [8] | Potency [9] | Potency [20] | Potency [10] | Potency [11] | Potency [13] | outcome [14] | max response [15] -15.6% | activation [16] -0.565% and 0.0154% | Potency [17]

— PubChem BioAssay (NCATS)
